The values below come from PubChem BioAssay AID489037 (National Center for Advancing Translational Sciences (NCATS), 2010).

“And” between values parts separate entries of the source, which are not always exact repeats. Equal values may be shown once. Inconclusive results are not listed. The source made the active and inactive calls. Calls follow the shape of the dose curve; as a rule, active = well fitted inhibition curve with a large enough effect; inconclusive = small, poorly fitted or top-dose-only effect, or effect the other way; inactive = no such curve, though single readings can be large or run the other way.

Chain of Nuclear receptor ROR-gamma (Mus musculus) (P51450 whole entry, looked up, the tested form may be a part): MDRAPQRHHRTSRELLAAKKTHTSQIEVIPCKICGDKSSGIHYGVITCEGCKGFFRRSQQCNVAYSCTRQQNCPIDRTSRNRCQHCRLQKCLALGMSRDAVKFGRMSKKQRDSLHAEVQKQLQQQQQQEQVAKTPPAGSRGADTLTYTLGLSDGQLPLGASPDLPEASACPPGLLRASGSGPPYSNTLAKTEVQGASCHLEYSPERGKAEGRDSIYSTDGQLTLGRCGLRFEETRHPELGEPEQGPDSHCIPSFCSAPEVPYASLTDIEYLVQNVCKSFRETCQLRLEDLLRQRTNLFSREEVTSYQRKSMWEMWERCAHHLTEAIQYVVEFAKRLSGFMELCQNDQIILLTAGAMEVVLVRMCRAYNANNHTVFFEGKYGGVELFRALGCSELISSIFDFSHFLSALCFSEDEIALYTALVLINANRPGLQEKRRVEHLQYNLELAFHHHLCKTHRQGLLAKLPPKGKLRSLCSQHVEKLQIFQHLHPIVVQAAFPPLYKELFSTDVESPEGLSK

The target of the assay is Nuclear receptor ROR-gamma (Mus musculus) (UniProt P51450). The experiment in a line: Secondary confirmation assay for inhibitors of ROR gamma transcriptional activity. The conditions noted are these: Drosophila S2 Gal4-RORgamma UAS-luciferase reporter, 20 h; series mostly up to 92.2 µM; activity change, negative = inhibition: at the top concentration. The gist of the method:
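Luminescence read after 20 hr at ambient temperature, following 1 hr compound exposure and copper sulfate induction (700 uM final), in stably transfected Schneider cells carrying Gal4-ROR gamma fusion and UAS-driven firefly luciferase.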
(In general: Reporter assays use an easily measured gene product as a stand-in for the process of interest.)
With `COc1ccc2nc(NNC(=O)COc3ccccc3)sc2c1`, the Potency was 4.57 µM (active).

Regarding `COc1cc(O)c(C(CC(=O)N2CCCCC2)c2ccc3c(c2)OCO3)c(OC)c1` (configuration not stated), the Potency was 20.4 µM (active). `COc1ccc(CNC(=O)[C@@H](NC(=O)C2CCN(C(=O)[C@@H]3CCCN3C(=O)OC(C)(C)C)CC2)C(C)C)cc1`: the “activity change, negative = inhibition” value was -21% (inactive). With `COc1ccc(-c2c[n+]3c(n2-c2ccc(C)cc2)CCCCC3)cc1`, the Potency is 11.5 µM (active). In the case of `COc1ccc(C(CC(=O)N2CCCC(C)C2)c2c(O)cc(OC)cc2OC)c(OC)c1` (configuration not stated), the “activity change, negative = inhibition” value was -12.9% (inactive). On to `CCOC(=O)c1sc(NC(=O)c2ccc(S(=O)(=O)N(C)C)cc2)nc1C`, for which the Potency is 0.129 µM (active). On to `COc1cc(O)c(C(CC(=O)N2CC(C)CC(C)C2)c2ccc3c(c2)OCCO3)c(OC)c1` (configuration not stated), for which the Potency is 0.645 µM (active).

As to `COc1cc(O)c(C(CC(=O)N2CCc3ccccc3C2)c2ccc3c(c2)OCO3)c(OC)c1` (configuration not stated), the “activity change, negative = inhibition” value is -29.7% (inactive). For the molecule `CC(C)(C)c1ccc([S+](=O)([O-])Nc2ccccc2C(O)(C(F)(F)F)C(F)(F)F)cc1`, the Potency is 16.2 µM (active). For the molecule `COc1cc(O)c(C(CC(=O)N2CCCC(C(=O)c3ccccc3)C2)c2ccc3c(c2)OCO3)c(OC)c1` (configuration not stated), the “activity change, negative = inhibition” value is 15% (inactive). With `Cc1ccc(Sc2cncc3sc(C(N)=O)cc23)cc1`, the Potency was 0.204 µM (active). Same read-out and setting: with `CN1CCN(C(=O)CCN2C(=O)/C(=C\c3ccccc3F)SC2=S)CC1` the figure was 18.2 µM (active). On to `Cc1cc(C)nc(-n2nc(C)cc2NC(=O)CNC(C)c2ccccc2)n1` (configuration not stated), for which the Potency was 5.75 µM (active). In the case of `Cc1ccc(O)c(C(CC(=O)NC2CCCCC2)c2ccccc2)c1` (configuration not stated), the “activity change, negative = inhibition” value was 18.9% (inactive).

`CCOC(=O)c1sc(NC(=O)c2cc3c(s2)CCC(C)C3)nc1C` (configuration not stated): the Potency is 0.144 µM (active).

In the case of `O=S(=O)(c1ccc(NC(=S)N/N=C/c2ccc(Oc3ccccc3)cc2)cc1)N1CCOCC1`, the Potency was 1.15 µM (active). Consider `COc1cc(O)c(C(CC(=O)N2CCCC(C)C2)c2cccs2)c(OC)c1` (configuration not stated), for which the Potency is 7.24 µM (active). Regarding `COc1cc(O)c(C(CC(=O)N2CCCC2)c2ccc3c(c2)OCO3)c(OC)c1` (configuration not stated), the “activity change, negative = inhibition” value was -12.2% (inactive). Consider `Cc1cc(C)c2[nH]c(C(=O)Nc3ccc4c(c3)OCO4)cc2c1`, for which the Potency is 0.257 µM (active).

As for `COc1cc(O)c(C(CC(=O)N2CCC(C)CC2)c2ccc(C)cc2)c(OC)c1` (configuration not stated), the Potency is 14.4 µM (active). Same read-out and setting: with `C[C@H]1O[C@@H](O[C@H]2[C@@H](O)C[C@@H](O[C@H]3[C@@H](O)C[C@H](O[C@H]4CC[C@@]5(C)[C@H](CC[C@@H]6[C@@H]5CC[C@]5(C)[C@@H](C7=CC(=O)OC7)CC[C@]65O)C4)O[C@@H]3C)O[C@@H]2C)C[C@H](O)[C@@H]1O` the figure was 1.44 µM (active); with `COc1cc(O)c(C(CC(=O)N2CCCC(C)C2)c2ccc(C(C)C)cc2)c(OC)c1` (configuration not stated), 14.4 µM (active). Still for that read-out and setting: next, `CCOc1ncccc1C(=O)OCC(=O)Nc1ccc(-c2nc3ccc(C)cc3s2)cc1`: 0.407 µM (active). Take `COc1cc(O)c(C(CC(=O)N2CCCC(C(=O)N3CCCCC3)C2)c2ccc3c(c2)OCO3)c(OC)c1` (configuration not stated): the “activity change, negative = inhibition” value was 30% (inactive). For the molecule `COc1cc(O)c(C(CC(=O)N2CCCC(C)C2)c2ccc(OC)c(OC)c2)c(OC)c1` (configuration not stated), the Potency was 9.11 µM (active). On the same count and under the same terms, with `CCC1CCCN(C(=O)CC(c2ccc3c(c2)OCO3)c2c(O)cc(OC)cc2OC)C1` (configuration not stated) the figure was 3.23 µM (active). Take `COc1cc(OC)c(C(CC(=O)N2CC(C)CC(C)C2)c2ccc3c(c2)OCO3)c(OCC(N)=O)c1` (configuration not stated): the Potency was 11.5 µM (active). Same read-out and setting: next, `O=C(CCCOc1ccccc1)Nc1nc2ccccc2[nH]1`: 7.24 µM (active).

As for `COc1cc(O)c(C(CC(=O)N2CCCC(C)C2)c2ccc3ccccc3c2)c(OC)c1` (configuration not stated), the Potency was 5.75 µM (active). Still for that read-out and setting: with `CCn1cc(C(=O)O)c(=O)c2cnc(N3CCN(C(=S)NC(=O)c4ccccc4)CC3)nc21` the figure was 11.5 µM (active). On to `CC1=C(\C=C/C(C)=C/C=C\C(C)=C\C(=O)O)C(C)(C)CCC1`, for which the activity change, negative = inhibition was -12.4% [at 20 µM] (inactive). For the molecule `CCOc1cccc(-c2cc(-c3n[nH]c(=S)n3CC)c3ccccc3n2)c1`, the Potency was 2.29 µM (active) and 1.82 µM (active). For the molecule `COc1cc(OC)c2c(c1)OC(=O)CC2c1ccc2c(c1)OCO2` (configuration not stated), the “activity change, negative = inhibition” value is 11.1% (inactive). On to `COc1cc(O)c(C(CC(=O)N2CCCC(C)C2)c2ccccc2C)c(OC)c1` (configuration not stated), for which the Potency is 7.24 µM (active). Regarding `CCC1(CC)CCN(C(=O)CC(c2ccc3c(c2)OCO3)c2c(O)cc(OC)cc2OC)C1` (configuration not stated), the Potency was 22.9 µM (active). On the same count and under the same terms, next, `CCOc1ccc(C(CC(=O)N2CCCC(C)C2)c2c(O)cc(OC)cc2OC)cc1` (configuration not stated): 4.07 µM (active). In the case of `CC1CCCN(C(=O)CC(c2ccccc2)c2ccc(O)cc2)C1` (configuration not stated), the “activity change, negative = inhibition” value was 0.816% (inactive).
